# Test results taken from the supplement of paper PMC11001985.
# Values without a mark were called inactive.
# Compound: C#CCNC(=O)CCSSCCC(=O)NCCc1ccc(C=O)c(C=O)c1
# Test: lysine labeling ratio R10:1 (500 µM / 50 µM probe), SILAC-ABPP in living cells; higher = lower intrinsic lysine reactivity toward the probe, active = 2 or less
# Details: HeLa; probe concentrations 500 vs 50 µM
# Procedure, shortened: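 Each lysine carries an R value: the filtered median of MS1 peptide ratios of high probe to low probe, with the median then taken over forward and reverse replicates. These came from living SILAC light and heavy HeLa cells in PBS at room temperature labelled with an alkyne-tagged, disulfide-linked lysine probe at 500 µM or 50 µM, in forward and reverse swaps. The lysates were mixed, clicked to biotin-azide, trypsin-digested, captured on neutravidin, released by DTT, alkylated and run by LC-MS/MS on a TIMS-TOF Pro. The highest value allowed is 20.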
# UniProt P18084, sequence (P18084 whole entry): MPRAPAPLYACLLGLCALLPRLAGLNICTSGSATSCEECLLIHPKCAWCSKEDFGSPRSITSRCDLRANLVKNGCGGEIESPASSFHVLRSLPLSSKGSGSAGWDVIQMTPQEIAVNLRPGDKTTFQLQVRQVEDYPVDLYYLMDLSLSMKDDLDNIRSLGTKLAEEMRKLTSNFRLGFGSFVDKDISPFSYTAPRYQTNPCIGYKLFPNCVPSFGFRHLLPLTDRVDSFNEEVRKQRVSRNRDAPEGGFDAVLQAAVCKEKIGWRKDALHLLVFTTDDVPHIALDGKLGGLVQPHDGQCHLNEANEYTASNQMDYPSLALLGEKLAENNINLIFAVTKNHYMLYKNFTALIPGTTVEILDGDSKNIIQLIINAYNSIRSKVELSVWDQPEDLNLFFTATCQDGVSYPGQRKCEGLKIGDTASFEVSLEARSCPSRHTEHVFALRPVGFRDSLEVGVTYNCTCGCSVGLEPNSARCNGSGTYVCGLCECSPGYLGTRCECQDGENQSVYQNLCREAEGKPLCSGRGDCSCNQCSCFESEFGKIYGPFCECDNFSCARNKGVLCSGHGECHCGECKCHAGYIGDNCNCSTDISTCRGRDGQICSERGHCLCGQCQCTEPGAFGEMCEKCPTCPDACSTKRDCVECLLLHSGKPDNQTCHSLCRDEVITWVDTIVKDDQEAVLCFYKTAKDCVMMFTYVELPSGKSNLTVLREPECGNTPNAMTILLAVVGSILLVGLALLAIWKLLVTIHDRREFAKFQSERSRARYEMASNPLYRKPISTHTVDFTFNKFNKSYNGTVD
# UniProt P35579, sequence (P35579 whole entry): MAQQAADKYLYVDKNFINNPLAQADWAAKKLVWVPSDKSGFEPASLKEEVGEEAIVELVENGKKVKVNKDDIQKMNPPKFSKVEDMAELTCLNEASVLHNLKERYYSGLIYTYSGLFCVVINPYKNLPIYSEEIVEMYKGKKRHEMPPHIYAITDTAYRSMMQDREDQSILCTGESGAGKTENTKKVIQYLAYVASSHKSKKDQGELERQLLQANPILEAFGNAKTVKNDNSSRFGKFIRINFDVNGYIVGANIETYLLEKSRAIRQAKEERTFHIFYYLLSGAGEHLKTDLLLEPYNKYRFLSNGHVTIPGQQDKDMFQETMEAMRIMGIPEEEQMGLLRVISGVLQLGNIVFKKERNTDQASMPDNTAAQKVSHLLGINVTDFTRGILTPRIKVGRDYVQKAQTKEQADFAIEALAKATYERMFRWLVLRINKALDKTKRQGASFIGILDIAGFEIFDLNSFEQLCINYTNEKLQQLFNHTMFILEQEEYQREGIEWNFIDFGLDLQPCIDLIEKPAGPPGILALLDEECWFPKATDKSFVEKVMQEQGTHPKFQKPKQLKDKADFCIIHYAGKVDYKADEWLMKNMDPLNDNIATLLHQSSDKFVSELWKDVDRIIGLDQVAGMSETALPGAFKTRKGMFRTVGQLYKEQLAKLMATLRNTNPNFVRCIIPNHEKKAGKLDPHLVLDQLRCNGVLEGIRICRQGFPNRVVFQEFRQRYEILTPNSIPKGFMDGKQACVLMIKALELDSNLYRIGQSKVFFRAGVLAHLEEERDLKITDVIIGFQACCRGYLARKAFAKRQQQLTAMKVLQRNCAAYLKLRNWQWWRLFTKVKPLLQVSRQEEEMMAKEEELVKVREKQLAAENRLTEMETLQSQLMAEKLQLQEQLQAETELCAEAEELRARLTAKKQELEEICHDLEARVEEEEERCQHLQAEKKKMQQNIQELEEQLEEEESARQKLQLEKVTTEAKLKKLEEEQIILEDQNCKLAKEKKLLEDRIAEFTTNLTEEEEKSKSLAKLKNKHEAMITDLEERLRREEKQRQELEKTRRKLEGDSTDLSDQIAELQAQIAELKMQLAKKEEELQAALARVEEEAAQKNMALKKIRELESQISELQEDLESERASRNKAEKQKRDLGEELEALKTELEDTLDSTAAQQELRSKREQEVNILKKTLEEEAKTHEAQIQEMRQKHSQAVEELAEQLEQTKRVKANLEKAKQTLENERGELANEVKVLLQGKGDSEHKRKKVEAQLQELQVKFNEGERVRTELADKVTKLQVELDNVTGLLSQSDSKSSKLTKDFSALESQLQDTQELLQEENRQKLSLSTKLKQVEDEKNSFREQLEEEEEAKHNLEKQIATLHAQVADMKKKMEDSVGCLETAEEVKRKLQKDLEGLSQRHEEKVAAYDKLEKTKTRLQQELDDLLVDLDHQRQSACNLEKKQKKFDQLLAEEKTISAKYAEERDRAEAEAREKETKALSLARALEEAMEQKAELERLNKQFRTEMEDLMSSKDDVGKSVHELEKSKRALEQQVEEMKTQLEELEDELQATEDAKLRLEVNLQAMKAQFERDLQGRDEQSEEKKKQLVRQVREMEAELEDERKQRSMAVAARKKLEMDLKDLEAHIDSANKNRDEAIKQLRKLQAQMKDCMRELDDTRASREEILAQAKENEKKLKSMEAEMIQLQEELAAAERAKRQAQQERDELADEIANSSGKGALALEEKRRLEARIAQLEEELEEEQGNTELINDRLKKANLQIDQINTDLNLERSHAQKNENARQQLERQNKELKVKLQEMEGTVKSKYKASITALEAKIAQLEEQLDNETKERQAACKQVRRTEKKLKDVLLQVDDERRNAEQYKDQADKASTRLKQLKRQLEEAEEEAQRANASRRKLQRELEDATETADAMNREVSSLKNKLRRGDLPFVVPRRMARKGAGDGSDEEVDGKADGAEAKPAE
# UniProt Q9UL46, sequence (Q9UL46 whole entry): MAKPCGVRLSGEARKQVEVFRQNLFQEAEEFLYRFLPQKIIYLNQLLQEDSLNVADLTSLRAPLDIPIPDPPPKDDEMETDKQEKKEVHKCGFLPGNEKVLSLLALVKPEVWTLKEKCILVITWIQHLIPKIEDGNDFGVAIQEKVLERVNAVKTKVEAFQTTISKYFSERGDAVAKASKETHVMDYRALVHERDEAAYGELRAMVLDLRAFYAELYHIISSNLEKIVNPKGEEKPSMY
# UniProt P49184, sequence (P49184 whole entry): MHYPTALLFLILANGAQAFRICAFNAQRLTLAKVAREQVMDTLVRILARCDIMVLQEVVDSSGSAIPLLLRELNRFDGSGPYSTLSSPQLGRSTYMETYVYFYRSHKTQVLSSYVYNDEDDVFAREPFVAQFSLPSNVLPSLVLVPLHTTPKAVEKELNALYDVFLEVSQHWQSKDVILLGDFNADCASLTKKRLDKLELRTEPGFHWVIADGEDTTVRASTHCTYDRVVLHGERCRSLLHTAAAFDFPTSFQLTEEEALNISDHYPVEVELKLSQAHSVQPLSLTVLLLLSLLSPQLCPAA
# UniProt P49591, sequence (P49591 whole entry, looked up): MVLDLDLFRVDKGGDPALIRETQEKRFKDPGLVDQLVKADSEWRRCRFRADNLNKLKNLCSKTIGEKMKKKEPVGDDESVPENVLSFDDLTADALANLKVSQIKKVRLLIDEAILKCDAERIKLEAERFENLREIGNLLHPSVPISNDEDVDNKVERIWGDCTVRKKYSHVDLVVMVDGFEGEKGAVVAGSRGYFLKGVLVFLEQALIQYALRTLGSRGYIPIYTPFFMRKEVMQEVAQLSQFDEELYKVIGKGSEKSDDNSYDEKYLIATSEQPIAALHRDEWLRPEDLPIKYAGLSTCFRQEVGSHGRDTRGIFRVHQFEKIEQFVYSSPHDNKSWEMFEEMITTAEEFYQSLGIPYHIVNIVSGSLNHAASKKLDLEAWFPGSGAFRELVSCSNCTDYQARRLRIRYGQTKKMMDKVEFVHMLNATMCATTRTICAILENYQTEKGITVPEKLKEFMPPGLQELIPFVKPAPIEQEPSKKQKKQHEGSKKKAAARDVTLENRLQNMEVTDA
# UniProt O00571, sequence (O00571 whole entry, looked up): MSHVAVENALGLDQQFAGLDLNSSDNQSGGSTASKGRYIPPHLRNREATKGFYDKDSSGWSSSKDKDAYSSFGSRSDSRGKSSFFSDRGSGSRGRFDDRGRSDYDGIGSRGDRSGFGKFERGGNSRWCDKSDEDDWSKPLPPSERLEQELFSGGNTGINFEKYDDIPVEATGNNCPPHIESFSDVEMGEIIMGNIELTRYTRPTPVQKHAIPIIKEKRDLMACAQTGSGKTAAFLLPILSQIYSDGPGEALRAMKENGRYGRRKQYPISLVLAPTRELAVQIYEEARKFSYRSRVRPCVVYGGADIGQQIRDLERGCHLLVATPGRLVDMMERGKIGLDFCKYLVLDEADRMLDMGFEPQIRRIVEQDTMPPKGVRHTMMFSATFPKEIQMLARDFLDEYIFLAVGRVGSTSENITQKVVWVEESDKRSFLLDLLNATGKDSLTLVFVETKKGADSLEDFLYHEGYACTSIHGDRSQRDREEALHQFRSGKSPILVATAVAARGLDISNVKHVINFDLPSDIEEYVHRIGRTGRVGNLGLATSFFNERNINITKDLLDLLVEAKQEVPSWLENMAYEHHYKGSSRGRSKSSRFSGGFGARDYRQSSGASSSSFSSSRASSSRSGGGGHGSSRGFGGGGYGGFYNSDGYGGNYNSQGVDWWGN
# UniProt P00505, sequence (P00505 whole entry): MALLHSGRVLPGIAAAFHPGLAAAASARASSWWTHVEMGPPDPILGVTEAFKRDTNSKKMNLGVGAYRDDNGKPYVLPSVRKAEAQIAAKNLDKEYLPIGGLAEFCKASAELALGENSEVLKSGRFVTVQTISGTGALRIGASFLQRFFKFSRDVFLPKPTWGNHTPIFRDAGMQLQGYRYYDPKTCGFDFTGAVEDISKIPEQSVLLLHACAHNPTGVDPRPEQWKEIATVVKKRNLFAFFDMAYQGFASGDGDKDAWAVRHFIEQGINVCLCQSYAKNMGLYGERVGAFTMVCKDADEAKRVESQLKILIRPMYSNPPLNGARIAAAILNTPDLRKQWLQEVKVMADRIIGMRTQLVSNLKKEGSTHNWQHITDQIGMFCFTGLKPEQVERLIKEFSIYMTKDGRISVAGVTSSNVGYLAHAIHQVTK
# UniProt O14737, sequence (O14737 whole entry): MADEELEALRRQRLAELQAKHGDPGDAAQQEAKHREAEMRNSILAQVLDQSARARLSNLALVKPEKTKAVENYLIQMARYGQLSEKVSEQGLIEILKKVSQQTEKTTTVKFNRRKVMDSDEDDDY
row,Target,lysine labeling ratio R10:1
1,MYH9 (lysine site: K1828) (UniProt P35579),2.77
2,UniProt O60462 (lysine site: K547),4.2
3,FN1 (lysine site: K248) (UniProt P02751),2.7
4,CCT4 (lysine site: K42) (UniProt P50991),4.65
5,AHNAK (lysine site: K128) (UniProt Q09666),1.37 (active)
6,UniProt P62280 (lysine site: K30),4.32
7,DSG2 (lysine site: K251) (UniProt Q14126),8.19
8,MCAM (lysine site: K119) (UniProt P43121),11.1
9,DDX5 (lysine site: K80) (UniProt P17844),3.64
10,VIM (lysine site: K313) (UniProt P08670),10.6
11,TFPI (lysine site: K64) (UniProt P10646),1.41 (active)
12,PDIA3 (lysine site: K274) (UniProt P30101),3.59
13,RBMX (lysine site: K150) (UniProt P38159),16.9
14,UniProt P49591 (lysine site: K12),0.947 (active)
15,CD151 (lysine site: K186) (UniProt P48509),6.68
16,ITGB5 (lysine site: K170) (UniProt P18084),3.44
17,LAMC1 (lysine site: K1041) (UniProt P11047),2.18
18,PLXNA1 (lysine site: K1084) (UniProt Q9UIW2),2.49
19,PLPP3 (lysine site: K187) (UniProt O14495),2.06
20,TXNDC5 (lysine site: K429) (UniProt Q8NBS9),0.74 (active)

row,Target,lysine labeling ratio R10:1
1,HSPA9 (lysine site: K76) (UniProt P38646),3.36
2,KTN1 (lysine site: K559) (UniProt Q86UP2),1.4 (active)
3,UniProt Q16629 (lysine site: K24),3
4,RPL14 (lysine site: K85) (UniProt P50914),1.23 (active)
5,DSTN (lysine site: K78) (UniProt P60981),1.54 (active)
6,PDCD5 (lysine site: K33) (UniProt O14737),4.82
7,ROBO1 (lysine site: K237) (UniProt Q9Y6N7),3.22
8,PLOD3 (lysine site: K89) (UniProt O60568),5.28
9,FLOT1 (lysine site: K184) (UniProt O75955),1.83 (active)
10,DDX3X (lysine site: K81) (UniProt O00571),2.77
11,CDH2 (lysine site: K699) (UniProt P19022),10.6
12,UniProt P62913 (lysine site: K67),3.62
13,DNASE1L1 (lysine site: K107) (UniProt P49184),1.25 (active)
14,PSME2 (lysine site: K15) (UniProt Q9UL46),6.45
15,S100A4 (lysine site: K35) (UniProt P26447),6.43
16,ITGB5 (lysine site: K519) (UniProt P18084),0.882 (active)
17,GOT2 (lysine site: K73) (UniProt P00505),3.72
18,ITGA1 (lysine site: K1046) (UniProt P56199),0.547 (active)
19,UniProt P21589 (lysine site: K232),1.92 (active)
20,SLC3A2 (lysine site: K615) (UniProt P08195),3.54
